Hits are enriched below; roughly 27% of the tested compounds scored in any of these assays.
CYP2C19 inh: inhibitors of human CYP2C19; P33261; CYP2C19 Supersomes, luciferin-H EGE luminescence, 30 min; inhibition, % at 5 µM; hit rate 21% among 96,000;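 active = CYP2C19 inhibition above a set limit at 5 µM in the primary screen, cut at about 50% in these data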
Target sequence (P33261 whole entry, looked up): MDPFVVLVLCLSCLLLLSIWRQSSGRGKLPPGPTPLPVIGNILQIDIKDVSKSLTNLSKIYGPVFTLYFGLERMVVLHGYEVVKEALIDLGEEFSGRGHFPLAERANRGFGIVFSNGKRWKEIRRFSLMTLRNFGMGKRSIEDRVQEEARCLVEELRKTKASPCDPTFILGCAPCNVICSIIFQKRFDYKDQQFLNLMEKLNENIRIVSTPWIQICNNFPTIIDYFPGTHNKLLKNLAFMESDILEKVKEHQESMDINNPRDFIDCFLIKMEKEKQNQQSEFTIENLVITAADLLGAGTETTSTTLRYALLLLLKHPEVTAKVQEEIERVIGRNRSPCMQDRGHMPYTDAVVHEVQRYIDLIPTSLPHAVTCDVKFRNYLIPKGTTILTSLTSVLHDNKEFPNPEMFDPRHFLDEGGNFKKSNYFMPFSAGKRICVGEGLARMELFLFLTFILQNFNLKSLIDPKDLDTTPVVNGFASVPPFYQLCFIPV
PTK2B oligo ant: Pyk2 (human) oligomerization antagonism; z-score (the deposit names both 25 µM and 10 µM); Q293 cells, Pyk2 FERM NanoBiT luminescence; active compounds read low; hit rate 0.83% among 99,000; AID 1347419;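 active = Z-score of -3 or lower, scaled per plate to the spread of control and sample wells; inactive = z-score above -3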;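 note: negative z-score means lost luminescence so less FERM oligomerization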
CYP2C19 activ: activators of human cytochrome P450 2C19; P33261; recombinant CYP2C19, luciferin-H EGE luminescence; active compounds read high; 0 = fully inhibited enzyme, 1 = untreated enzyme; activation factor at 5 µM; 96,000 tested, under 10 active;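 active = activation factor of at least 2 at 5 µM in the primary screen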
Cav3 T inh: human Cav3.2 channel inhibition, primary screen; B-score at 10 µM; AID 449739; hit rate 4% among 100,000; O95180; Cav3.2-expressing cells, Fluo-4 calcium fluorescence FDSS; active compounds read low;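 active = single-dose well whose peak fluorescence ratio is a statistical outlier from its plate by either plate-standardised score or position-corrected B-score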
CYP2C9 activ: CYP2C9 (human) activation. activation factor at 5 µM. P11712. hit rate 1.4% among 96,000. recombinant CYP2C9, luciferin-H conversion, luminescence; active compounds read high; factor 1 = untreated enzyme, 0 = blocked;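 active = activation factor of 2 or more for CYP2C9 at a 5 µM dose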
CYP2C9 inhib: inhibitors of human CYP2C9; inhibition, % at 5 µM; CYP2C9 Supersomes, luciferin-H conversion, luminescence; P11712; hit rate 20% among 96,000;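 active = blocking of liver enzyme CYP2C9 beyond about 50% at 5 µM, limit read from the data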
Each line names hits and unclear results; the compound was inactive in the other large screens.

COc1ccccc1CNC(=O)CCS(=O)(=O)c1cccs1	CYP2C19 inh 82.6
CC(=O)c1cccc(NS(=O)(=O)c2ccc(N/C=C\C(=O)c3ccc(F)cc3)cc2)c1	none
N#C/C(=C\c1cn(Cc2ccccc2C#N)c2ccccc12)C(=O)NCc1cccs1	CYP2C9 inhib 60.3 (no result: PTK2B oligo ant, Cav3 T inh)
O=C(CSc1nc2c(sc3ccccc32)c(=O)n1CCO)NCC1CCCO1 (stereo not drawn)	none
Cc1ccc(C(=O)Nc2cccnc2)cc1S(=O)(=O)N1CCOCC1	none
CCCn1cnc2c(c1=O)c1nc3ccccc3nc1n2CCc1ccccc1	CYP2C19 inh 90.2
O=C(OCn1nnc2ccccc2c1=O)c1cccnc1Cl	CYP2C19 inh 58.9
O=C(NCc1cccnc1)Nc1cccc(NC(=O)NCc2cccnc2)c1	none
CCOC(=O)C1CCCN(S(=O)(=O)c2ccc(OC)cc2)C1 (stereo not drawn)	CYP2C19 inh 96, CYP2C9 activ 2.4
COc1ccc(OCCN(C)Cc2ccccc2)cc1	CYP2C19 inh 68
CCOc1ccc(-c2ncncc2-c2ccc(OC)cc2)c(O)c1	CYP2C9 inhib 53.7
COC(=O)CN(c1ccc(F)cc1)S(=O)(=O)c1ccccc1	none
CCOC(=O)c1c(C)nc2sc3c(=O)n(-c4ccc(C(C)=O)cc4)cnc3c2c1-c1ccc(OC)cc1	CYP2C19 inh 70, CYP2C9 inhib 76
CCCN1CCN(CCCNC(=O)Cn2nc(-c3ccccc3)ccc2=O)CC1	none
C=CCN1C(=O)C(O)(CC(=O)c2ccccc2)c2ccccc21 (stereo not drawn)	CYP2C19 inh 75
CCOC(=O)c1sc2ncn(C(CC)C(=O)OC)c(=O)c2c1C (stereo not drawn)	CYP2C19 inh 70, CYP2C9 inhib 96
O=C(CCn1c(=S)[nH]c2ccccc2c1=O)N1CCOCC1	none (no result: PTK2B oligo ant)
COc1cccc(-c2csc(N3CCN(S(=O)(=O)c4ccc(F)cc4)CC3)n2)c1	none
N=c1c[n+](-c2ccc(Cl)cc2)[n-]o1	none
COc1ccc(S(=O)(=O)Cc2ccc(C(=O)N3CCc4ccccc4C3)o2)cc1	CYP2C19 inh 89, CYP2C9 inhib 53 (no result: PTK2B oligo ant)
CCn1c(=O)cc(SCC(=O)N2CCC(C)CC2)c2ccccc21	CYP2C9 activ 2.7
Clc1ccc(CSc2nnc([C@@H]3CCCN3)o2)cc1Cl	CYP2C19 inh 100
Cc1cccc(OCc2nnc(SCC(=O)Nc3cc(C)on3)n2C)c1	none
Cc1ccc(-c2nnn(CC(=O)NC3CC4CCC3C4)n2)cc1 (stereo not drawn)	none
COCCSc1ccccc1C(=O)NCCCn1ccnc1	CYP2C19 inh 68
O=C(N1CCOCC1)N1CCN(c2ccccc2F)CC1	none (no result: PTK2B oligo ant)
COCCn1c(=S)[nH]c2ccc(N(C)C)cc2c1=O	CYP2C19 inh 52
Cc1nc2cc(NC(=O)COc3ccc(C#N)cc3)ccc2n1-c1ccccc1	none
CC(C)(C)C(=O)CSc1nccc(=O)[nH]1	none
Cc1ccc2oc(-c3cccc(NC(=O)c4ccc(Br)o4)c3)nc2c1	CYP2C9 inhib 53 (no result: Cav3 T inh)
O=C(CSc1nnc(-c2ccco2)o1)NC1CC2CCC1C2 (stereo not drawn)	CYP2C19 inh 56.1
CC1(C)Cc2noc(N)c2C(C)(C)N1OC(=O)c1scc2c1OCCO2	CYP2C19 inh 51
CCOc1ccc(CCNC(=O)CN2CCN(Cc3ccccc3C)C2=O)cc1OCC	none
CC1(c2nnc(-c3ccncc3)o2)CC(c2ccc([N+](=O)[O-])cc2)=NO1 (stereo not drawn)	none (no result: CYP2C19 inh, PTK2B oligo ant, CYP2C19 activ, CYP2C9 activ, CYP2C9 inhib)
O=C(Nn1cnnc1)c1cc(-c2ccccn2)nc2ccccc12	none
CCN1C(=O)N(CC)C2C1N(C(C)=O)C(=O)N2C(C)=O (stereo not drawn)	none (no result: CYP2C19 inh, CYP2C19 activ, CYP2C9 activ, CYP2C9 inhib)
CCCCC(=O)Nc1nnc(C)s1	none
CCC(=O)N1CCN(c2ccccc2NC(=O)Cc2ccc(Cl)cc2)CC1	none
O=C(NCC(=O)N1CCN(c2ncccn2)CC1)c1cccs1	CYP2C19 inh 59 (no result: Cav3 T inh)
Cc1noc(C)c1S(=O)(=O)N(CC(=O)NCc1ccc2c(c1)OCO2)c1ccc(C(C)C)cc1	CYP2C19 inh 63 (no result: PTK2B oligo ant)
CCC(C)NC(=S)NNC(=O)c1ccc(C(C)(C)C)cc1 (stereo not drawn)	none (no result: CYP2C19 inh, CYP2C19 activ, CYP2C9 activ, CYP2C9 inhib)
O=S(=O)(Nc1ccc(S(=O)(=O)N2CCCCCC2)cc1)c1cccs1	CYP2C9 inhib 90.6
O=C(NCCc1ccccc1)C1CCCN1S(=O)(=O)c1ccc(F)cc1 (stereo not drawn)	none (no result: CYP2C19 inh, CYP2C19 activ, CYP2C9 activ, CYP2C9 inhib)
COc1ccccc1NC(=O)C(C)NS(=O)(=O)c1ccc(Cl)cc1 (stereo not drawn)	CYP2C19 inh 74, CYP2C9 activ 3.4
O=C(CSc1nnnn1-c1cccnc1)NCc1cccs1	none
O=[N+]([O-])c1ccc(N2CCCCCC2)c([N+](=O)[O-])c1	Cav3 T inh -4.7
CC(C)[C@@H](C(=O)N1CCN(C(=O)OC(C)(C)C)CC1)n1cc(CCO)nn1	none (no result: CYP2C19 inh, PTK2B oligo ant, CYP2C19 activ, CYP2C9 activ, CYP2C9 inhib)
COc1cc(C#N)ccc1OCC(=O)c1ccc2c(c1)OCCO2	CYP2C19 inh 62.0
CN(C)C(CNS(=O)(=O)c1ccc(Cl)cc1)c1cccnc1 (stereo not drawn)	CYP2C19 inh 51.8 (no result: PTK2B oligo ant)
CC(=O)NCc1cc(-c2nn(C)c(=O)c3ccccc23)ccc1C	none
Nc1ccc2c(c1)COc1ccccc1O2	CYP2C19 inh 69
CNc1oc(-c2ccccc2)nc1C#N	none
CCCC(c1nnnn1CC1CCCO1)N1CCN(c2cc(Cl)ccc2C)CC1 (stereo not drawn)	CYP2C19 inh 95.5, CYP2C9 inhib 88.7 (no result: Cav3 T inh)
O=S(=O)(c1cccc2nsnc12)N1CCOCC1	none
CCN1C(=O)[C@@H]2[C@H](C1=O)[C@@H]1C[C@H]3C(=O)N(CC)C(=O)[C@H]3[C@@H]3C1=C(C(=O)N1C(=O)OC(=NCC4CC4)[C@]31C)[C@@H]2C	none (no result: CYP2C19 inh, PTK2B oligo ant, CYP2C19 activ, CYP2C9 activ, CYP2C9 inhib)
CC(C)NC(=O)CN(C(=O)CCC(=O)Nc1ccccn1)c1ccc(F)c(Cl)c1	CYP2C19 inh 66.4
CCc1cccc(Nc2cc(C)nc3nc(C)nn23)c1	none (no result: CYP2C19 inh, PTK2B oligo ant, CYP2C19 activ, CYP2C9 activ, CYP2C9 inhib)
COc1ccc(CCNC(=O)CC2SC(=NCCC(C)C)NC2=O)cc1OC (stereo not drawn)	none (no result: CYP2C19 inh, CYP2C19 activ, Cav3 T inh, CYP2C9 activ, CYP2C9 inhib)
COc1ccc(C2CC(=O)C3=C(C2)Nc2ccccc2N(C(C)=O)C3c2ccco2)cc1 (stereo not drawn)	none
Cc1onc(-c2c(F)cccc2Cl)c1C(=O)N1CCc2ccccc21	CYP2C19 inh 63
COC(=O)c1nn(-c2ccccc2)c(-c2ccccc2)c1C(=O)c1ccccc1	PTK2B oligo ant -3.3, Cav3 T inh -7.8
Nc1c(S(=O)(=O)c2cccs2)c2nc3ccccc3nc2n1/N=C/c1cccc(O)c1	PTK2B oligo ant -3.2, CYP2C9 inhib 80
COc1ccc(S(=O)(=O)N2CCCC(C(=O)N3CCOCC3)C2)cc1C (stereo not drawn)	CYP2C9 activ 2.2
O=C(CNC(=O)c1ccco1)NCC(=O)OCc1ccc(C(=O)Oc2ccc(Cl)cc2)cc1	CYP2C9 inhib 58
O=S(=O)(c1ccc2ccccc2c1)N1CCN(C2CCN(Cc3ccccc3)CC2)CC1	none
CCc1cccc(NC(=O)C2CCN(S(=O)(=O)c3cccs3)CC2)c1	none
Cc1ccc2nc(SCC(=O)Nc3cc(C(F)(F)F)ccc3N3CCOCC3)[nH]c2c1	PTK2B oligo ant -3.55
Cn1cnc(S(=O)(=O)N2CCc3ccccc32)c1	none (no result: Cav3 T inh)

Screens deposited in PubChem by several laboratories.
